From PubChem BioAssay (Tox21)
Inconclusive results are not listed. A call without a number means that no potency is given here. The source made the active and inactive calls. Calls come from the whole dose curve.

molecular target: Retinoic acid receptor RXR-alpha (Homo sapiens) (UniProt P19793); experiment: qHTS assay to identify small molecule agonists of the RXR signaling pathway (AID 1159527); details: HEK293T RXRa-UAS-bla, beta-lactamase ratio, 16 h; series mostly up to 76.8 µM; note: nearly all actives have a fitted effect of over 35% in size
From the text: U.S. Tox21 Program National Center for Advancing Translational Sciences [NCATS] NIH Chemical Genomics Center [NCGC] U.S. Environmental Protection Agency [EPA] National Institutes of Environmental Health Sciences [NIEHS] National Toxicology Program [NTP] U.S. Food and Drug Administration [FDA] Tox21 Assay Overview: The Retinoid X receptor (RXR), a nuclear hormone receptor expressed in liver, spleen, placenta, epidermis, central nervous system. These receptors are able to form homo and heterodimers with other nuclear receptors and due to this heterodimerizing ability, RXR functions as master regulators producing diverse physiological effects. Three subtypes of RXR exist; alpha, beta and gamma. Retinoid X receptor alpha (RXR-alpha) has potential roles in metabolic signaling pathways, skin alopecia, dermal cysts, cardiac development, insulin sensitization etc. Therefore screening environmental chemicals on RXR-alpha signaling can be used for the studies focused on such therapeutic applications. For quantification of RXR-alpha ligands signaling, GeneBLAzer RXR alpha-UAS-bla HEK 293T (Life Technologies, Carlsbad, CA) cells containing a beta-lactamase reporter-gene under control of Retinoid X receptor-alpha response element were used to screen Tox21 10K library.
Tox21 Assay Protocol Summary: RXR-alpha HEK 293T cells were dispensed at 2,000 cells/6 uL of assay medium containing 2% charcoal-stripped FBS using a Multidrop Combi (ThermoFisher Scientific, Waltham, MA) dispenser. The assay was performed in black wall/clear-bottom 1536-well plates (Greiner Bio-One North America Inc. Monroe, NC). 9-cis retinoic acid was used as a positive control in the agonist mode screen. After the assay plates were incubated at 37 C and 5% CO2 for 5 hr, 23 nL of compounds dissolved in DMSO, positive controls or DMSO only were transferred to the assay plate by a Pintool station (Kalypsys, San Diego, CA). The assay plates were incubated at 37 C and 5% CO2 for 16 hr. One uL of LiveBLAzer B/G FRET substrate (Life Technologies) was added using a Flying Reagent Dispenser (Aurora Discovery, San Diego, CA) and the plates were incubated at room temperature for 2 hr. Fluorescence intensity (405 nm excitation, 460/530 nm emission) was measured using an Envision plate reader (PerkinElmer, Shelton, CT).

Retinoic acid receptor RXR-alpha (Homo sapiens), sequence (P19793 whole entry, looked up): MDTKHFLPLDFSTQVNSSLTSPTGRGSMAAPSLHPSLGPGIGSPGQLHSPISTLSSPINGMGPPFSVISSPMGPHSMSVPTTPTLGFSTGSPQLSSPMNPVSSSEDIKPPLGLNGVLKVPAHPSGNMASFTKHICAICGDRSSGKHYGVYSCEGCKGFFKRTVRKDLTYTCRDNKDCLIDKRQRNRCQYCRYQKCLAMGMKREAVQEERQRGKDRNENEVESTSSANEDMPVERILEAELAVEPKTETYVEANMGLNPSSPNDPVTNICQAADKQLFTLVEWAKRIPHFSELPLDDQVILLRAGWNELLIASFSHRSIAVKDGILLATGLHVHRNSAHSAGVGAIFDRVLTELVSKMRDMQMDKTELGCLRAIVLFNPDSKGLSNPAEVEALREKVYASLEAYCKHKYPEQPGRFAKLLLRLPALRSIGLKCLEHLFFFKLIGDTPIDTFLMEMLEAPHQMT

SMILES | Potency | activation
C=Cc1ccc(C(C)(C)C)cc1 | inactive | 
O=C(O)CCCCCC(=O)O | inactive | 
CCO[Si](CC)(OCC)OCC | inactive | 
CC(=O)OCC(=O)Nc1cc(C#N)cc(NC(=O)COC(C)=O)c1Cl | inactive | 
Fc1ccccc1 | inactive | 
[O-][n+]1cccc(/C(Cl)=N/OC[C@@H](O)CN2CCCCC2)c1 | inactive | 
CC(=O)CC(=O)OC(C)(C)C | inactive | 
CC(=O)CCC1=C(C)CCCC1(C)C | inactive | 
CC1=NN(c2ccc(S(=O)(=O)O)cc2)C(=O)C1 | inactive | 
COc1ccc(CCO)cc1 | inactive | 
CCC(=O)c1c(O)cc(O)cc1O | inactive | 
C[Si]1(C)O[Si](C)(C)O[Si](C)(C)O[Si](C)(C)O[Si](C)(C)O1 | inactive | 
NCCOCCN | inactive | 
CC(=O)O[C@H]1C[C@@H]2CC[C@@]1(C)C2(C)C | inactive | 
Cc1c(Cl)cccc1Cl | inactive | 
Nc1nc(-c2ccccc2)c(Br)c(=O)[nH]1 | inactive | 
CN(C)CCCO[C@@H]1[C@H]2OC(C)(C)O[C@H]2O[C@@H]1C(O)CO (stereo not given in full) | inactive | 
CC(C)C[C@@H]1[C@H](c2ccccc2)OC(=O)N1CCCN1CCCCCC1 | inactive | 
CC1(C)CC(OC(=O)CCCCCCCCC(=O)OC2CC(C)(C)NC(C)(C)C2)CC(C)(C)N1 |  | -1.61% [at 15.8 µM] (inactive)
CCC[C@@H]1C[C@@H](C(=O)N[C@@H]([C@H]2O[C@H](SC)[C@H](O)[C@@H](O)[C@H]2O)[C@@H](C)O)N(C)C1 | inactive | 

SMILES | Potency | activation
Cc1ncc([N+](=O)[O-])n1CC(C)O (stereo not given) | inactive | 
Cc1ccc(C(C)NC(=O)[C@@H](NC(=O)OC(C)C)C(C)C)cc1 (stereo not given in full) | inactive | 
CCC(C)OC(C)CC (stereo not given) | inactive | 
Nc1nnnn1-c1ccccc1 | inactive | 
OC[C@H]1O[C@@H](O[C@@H]2[C@@H](CO)O[C@](O)(CO)[C@H]2O)[C@H](O)[C@@H](O)[C@H]1O | inactive | 
O=C1CCCCO1 | inactive | 
CC(Oc1cc(Cl)ccc1Cl)C(=O)O (stereo not given) | inactive | 
O=C[O][Al]([O]C=O)[O]C=O | inactive | 
CC1c2ccccc2CN1NC(=O)c1ccc(Cl)c(S(N)(=O)=O)c1 (stereo not given) | inactive | 
CC(O)COC(C)(C)C (stereo not given) | inactive | 
CCCC(=O)OC/C=C(\C)CCC=C(C)C | inactive | 
O/N=C/C=N/O | inactive | 
CCC(=O)CC | inactive | 
c1ccc2cnccc2c1 | inactive | 
CC(C)OC(=O)OCOP(=O)(CO[C@H](C)Cn1cnc2c(N)ncnc21)OCOC(=O)OC(C)C | inactive | 
OC1OCCOC1O (stereo not given) | inactive | 
CCCCCCCCCCOC(C)=O | inactive | 
O=C(CN1CCNCC1)NC1CCCCC1 | inactive | 
CN(C)CCCCl | inactive | 
CCCCCCCCCCCCCCCCCC#N | inactive | 
